An excerpt weighted towards active compounds, which were near 1.6% of everything screened.
KCNQ2 block = KCNQ2 (rat) channel inhibition. 310,000 compounds, 1.1% hits. AID 2156. O88943. CHO-K1 KCNQ2, FluxOR thallium flux, 20 min; stronger effect = lower value. B-score at 10 µM;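 active means fluorescence ratio B-score at most minus 3 library SDs, with starting brightness B-score within 2 library SDs, cut at about -5.5 in these data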
KCNQ2 enhance = potentiators of rat KCNQ2 potassium channel; 310,000 compounds, 0.54% hits; AID 2239; CHO-K1 KCNQ2, FluxOR thallium flux fluorescence; stronger effect = higher value; O88943; B-score at 10 µM;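 active means fluorescence ratio B-score at least 3 SD of library B-scores, with initial fluorescence B-score within 3 of them, cut at about 5.3 in these data; same plate scores as AID 2156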;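 further: B-score of peak minus minimum over baseline fluorescence ratio after K+ and Tl+ stimulus; positive B-score means potentiation of KCNQ2 with more thallium influx and brighter signal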
Active calls of the source: *; i = inactive; / = no result given.

SMILES	KCNQ2 block	KCNQ2 enhance
CCC1CCCCN1C(=S)NC(=O)c1ccc([N+](=O)[O-])cc1 (stereo not drawn)	i	7.84*
CC(C)OP(=O)(OC(C)C)C(NC(=O)c1ccc(Br)cc1)c1ccccc1 (stereo not drawn)	-7.95*	-7.95
Cc1c(OCC(=O)NCCN2CCOCC2)ccc2c(-c3ccccc3)cc(=O)oc12	i	/
CCOC(=O)CN(C(=O)CSc1nnc(-c2ccc(OC)c(OC)c2)o1)c1ccc(F)cc1	-6.62*	-6.62
CCCCn1nc2cc(C(=O)NCc3ccccc3)ccc2c1OCC	i	/
CCn1c(=O)c(C(=O)NCCc2ccc(Cl)cc2)c(O)c2ccccc21	i	1.22
O=[N+]([O-])c1ccccc1/C=N/Nc1nnc(-c2ccccc2)c(-c2ccccc2)n1	i	/
OC1CCN(c2c3c(nc4cc(-c5cccc(F)c5)nn24)CCCC3)CC1	i	/
COc1ccc(CNCC(O)(c2ccccc2)c2ccc(F)cc2)cc1OC (stereo not drawn)	i	0.98
CC(=O)N1CCC(C(=O)c2ccc(Cl)cc2)CC1	i	/
COc1cccc(CNC(=O)N2CCN(c3ccccc3Cl)CC2)c1	i	0.46
COc1ccc(Cl)cc1NC(=S)NCc1ccco1	i	0.01
CCN(CC(=O)Nc1ccccc1C(F)(F)F)C(=O)c1oc2ccc(OC)cc2c1C	-6.02*	-6.02
COc1cccc(C(=O)Nc2nc(-c3ccccc3)c(-c3ccccc3)o2)c1	i	2.27
CCOc1ccc2nc(N3C(=O)/C(=C/c4ccc(Cl)cc4)NC3=S)sc2c1	i	15.2*
COc1ccc(C)cc1S(=O)(=O)N1CCC(C(=O)N2CCN(C)CC2)CC1	i	/
Cc1nc2ccccc2c(=O)n1-c1cccc(NC(=O)c2cccs2)c1	i	0.47
Cc1ccccc1C(=O)c1cccn1CC(=O)NCc1ccccc1	i	/
O/N=C/c1ccc2ccccc2n1	i	/
CCN(CC(=O)NCc1cccs1)C(=O)c1cccc(S(=O)(=O)NC)c1	i	/
COc1ccc(C)cc1NC(=O)C/C(C)=N/NC(=O)Cc1cccc2ccccc12	i	/
Cc1ccccc1NC(C)C(=O)N/N=C/c1ccccc1OCc1cccc(Br)c1 (stereo not drawn)	-8.28*	-8.28
O=C(c1ccco1)N1CCN(Cc2nc(-c3cccs3)no2)CC1	i	/
CC1CCN(S(=O)(=O)N2CCC(C(=O)NCc3ccc4c(c3)OCO4)CC2)CC1	i	0.08
S=C(NC1CCCCCC1)NC1CCCC1	i	0.57
SMILES	KCNQ2 block	KCNQ2 enhance
CCNC(=O)/C(=C\c1ccc2c(c1)OCO2)NC(=O)c1ccc(Br)cc1	i	/
C[C@@H]1CC=C[C@H]2[C@H]1C(=O)N(Cc1ccccc1)[C@H]2c1ccc2ccccc2c1Br	-7.54*	-7.54
O=C(N/C(=C\c1cccc(Br)c1)C(=O)N1CCOCC1)c1ccco1	i	/
CCOc1ccc(OCC(O)CN2CCc3ccccc3C2)cc1 (stereo not drawn)	i	/
O=C(CCS(=O)(=O)c1ccc(Br)cc1)N1CCCCCC1	i	/
Cc1c(C(=O)NC2CC(=O)N(c3ccc4c(c3)OCCO4)C2)cccc1[N+](=O)[O-] (stereo not drawn)	i	0.55
Cc1cccc(NC(=O)CSCC(=O)NNC(=O)c2ccoc2C)c1	i	/
Cc1ccc(C(=O)Nc2cc(Cl)ccc2Oc2ccccc2)cc1[N+](=O)[O-]	-6.14*	-6.14
O=C1CN(C(=O)CSc2nc(-c3ccc(Cl)cc3)cs2)c2ccccc2N1	i	/
Cc1ccc(CNCC(O)(c2ccccc2)c2ccc(F)cc2)cc1 (stereo not drawn)	i	/
Cc1cccc(NC(=O)c2cccc(S(=O)(=O)N3CCc4ccccc4C3)c2)n1	i	/
COc1ccc(S(=O)(=O)N(C)CC(=O)NCc2ccco2)cc1OC	i	0.43
Brc1ccc(NCc2cccc3ccccc23)nc1	-6.01*	-6.01
CN(NS(=O)(=O)c1ccc(F)cc1)c1ncc(C(F)(F)F)cc1Cl	i	0.59
Cc1ccc(S(=O)(=O)n2c(C)nc3ccccc32)cc1	-7.28*	-7.28
Cc1cccc(C(=O)c2cnc3ccccc3c2-c2ccccc2)c1	-6.38*	-6.38
Cc1ccc(NC(=O)C(=O)NNC(=O)c2ccccc2C)cc1Cl	i	12*
COC1=CC(=O)C(O)=C(CCCCCCC/C=C/CCCCCCCC2=C(O)C(=O)C=C(OC)C2=O)C1=O	-6.64*	-6.64
CCOc1ccccc1NC(=O)c1cc(-c2cc(OC)c(OC)c(OC)c2)nc2ccccc12	-6.11*	-6.11
N#Cc1c(NCCCO)nc(-c2ccccc2)c2c1CCCC2	i	1.11
C=CCSC1=N/C(=C\c2ccc3c(c2)OCO3)C(=O)S1	i	0.47
Cc1cc(C)cc(NC(=O)C2(c3ccccc3)CC2(Cl)Cl)c1 (stereo not drawn)	-6.29*	-6.29
